# uPA surface inh: cell surface uPA generation inhibition; Potency, µM (doses to about 38.3 µM), without a hit: at the top dose activity change, negative = inhibition, most hits filed as inhibitors; 0.31% of 330,000 active; AID 540303; cell surface uPA generation assay, qHTS; active means well fitted inhibition curve with a large enough effect; inconclusive means small, poorly fitted or top-dose-only effect; inactive means no such curve, though single readings can be large or run the other way; tested in mouse RAW 264.7 cells; further: potency means the concentration at half of the fitted maximal effect; on the % scale 0 is the no-effect control and ±100 the full control effect; nearly all actives have a fitted effect of over 55% in size
# MCF10A rerep: inducers of DNA re-replication in MCF 10A breast cells; 2.9% of 350,000 active; MCF 10A DNA re-replication, Hoechst nuclear intensity, 48 h; AID 624296; Potency, µM (highest dose often 46.1 µM), without a hit: top-dose activity, positive = re-replication, most hits filed as activators; further: potency means the concentration at half of the fitted maximal effect; % of control where 0% means no effect; nearly all actives have a fitted effect of over 50% in size
# Giardia kill: Giardia lamblia killing; activity change, % at 7.66 µM, hits read low; AID 540267; Giardia lamblia trophozoite viability; 0.15% of 340,000 active; in the data active means activity change below about -80%; inconclusive means between about -30% and that limit;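 further: parasites exposed to compound for two days anaerobically before the ATP read; on the % scale 0 is the no-effect control and ±100 the full control effect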
#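 Giardia lamblia trophozoites (100 cells/well) were incubated with compounds for 48 h at 37 deg C under anaerobic conditions. Viability was read as ATP content by one-step luminescence after 15-30 min at room temperature.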
# SW480 rereplic: induces DNA re-replication in SW480 colon adenocarcinoma cells. SW480 DNA re-replication, Hoechst DNA content imaging, 48 h. Potency, µM (top dose mostly 46.1 µM), for the others: top-dose re-replication activation, usual class: activators. 1.8% of 340,000 active. AID 624297; further: potency means the concentration at half of the fitted maximal effect; % of control where 0% means no effect; nearly all actives have a fitted effect of over 55% in size
#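 250 cells/well; 23 nL cpd via pin tool; 48 hr, 37 C, 5% CO2; Hoechst 40 min; imager read of total nuclear intensity, ex 405/em 500-530 nm.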
# * hit, by the source's call; u = inconclusive; x = no result given; [ ] = dose if it differs, or a comment. The list is not random: actives were taken first. Their share in the collection is about 4.3%. Unless noted, the call rests on the fitted dose curve; in most records, active means well fitted activation curve with a large enough effect; inconclusive means small, poorly fitted or top-dose-only effect; inactive means no such curve, though single readings can be large or run the other way.
SMILES,uPA surface inh,MCF10A rerep,Giardia kill,SW480 rereplic
Cc1ccc2nc3c(cc(C(=O)NCCN4CCOCC4)c(=N)n3CCCN3CCOCC3)c(=O)n2c1,-3%,u,9,1.8µM*
Cc1ccc(N(C)S(=O)(=O)c2cccc(C(=O)N(C)Cc3cnn(-c4ccccc4)c3)c2)cc1,-13%,21µM*,-9,u
CC(C)Oc1ccc(C(CC(=O)O)c2ccc(F)cc2)cc1 (stereo unspecified),1%,-3%,33,-4%
CCOC(=O)CNC(=O)C1CCCN(c2ncccn2)C1 (stereo unspecified),3%,17%,-3,0.26µM*
C=C1/C(=C\C=C2/CCC[C@]3(C)[C@@H]([C@H](C)CCCC(C)(C)O)CC[C@@H]23)C[C@@H](O)C[C@@H]1O,x,21µM*,x,2%
CC1=CC(C)(C)[N+](C)=CN1c1ccccc1,-9%,-2%,-10,-10%
N#Cc1c(N)n(-c2cccc(C(=O)O)c2)c2nc3ccccc3nc12,11%,21µM*,1,u
C=CCn1c(=O)c2ccccc2n2c(SCc3nnc(-c4ccccc4Br)o3)nnc12,2%,23µM*,-8,15%
CCOC(=O)C1(C)NC(c2ccc(N(C)C)cc2)C2C(=O)N(c3ccc(OC)cc3)C(=O)C21 (stereo unspecified),3%,-1%,11,-2%
COc1cccc(/C=N/NC(=S)NC2CC3CC2C2C=CCC32)c1O (stereo unspecified),7%,u,-25,14%
CCOC(=O)c1ccc2nc(Nc3nc4ccc(F)cc4s3)sc2c1,0%,10µM*,-5,1%
CSc1nc(NCC(C)O)c2c3c(sc2n1)CN(C)CC3 (stereo unspecified),-6%,-5%,6,-6%
O=C(NCc1cccnc1)c1cc(-c2ccccc2)on1,-21%,0%,-5,-4%
O=C(NC1CC1)c1ccc(NC(=O)C2CCCCC2)cc1,6%,5%,-5,-3%
COc1ccc(-c2cc(C(=O)OCC(=O)Nc3ccc4c(c3)OCO4)c3ccccc3n2)cc1,-4%,-2%,-8,-1%
COc1ccccc1CN1C(=O)[C@H]2Cc3c([nH]c4ccccc34)C(C)(C)N2C1=O,13%,u,u,-16%
O=C(CCn1nc(-c2ccc(Cl)cc2)ccc1=O)N1CCN(c2ccc(F)cc2)CC1,u,-6%,-3,-4%
COc1cc(SC)ccc1C(=O)Nc1nc2ccccc2[nH]1,-17%,10%,-99*,-2%
CC(C)CN(C(=O)COC(=O)CCC(=O)c1ccc(Cl)cc1)c1c(N)n(Cc2ccccc2)c(=O)[nH]c1=O,-2%,3%,33,-318%
COc1ccc(N(C(=O)C(C)C)S(=O)(=O)c2cccs2)cc1,-25%,u,1,u
Fc1c(F)c(F)c(/C=N/NC(=S)Nc2cccnc2)c(F)c1F,-1%,11µM*,1,u
O=C(c1ccc2c(c1)OCO2)N1CCN(CCN2C(=O)c3cccc4cccc(c34)C2=O)CC1,4%,-2%,4,11%
N#Cc1ccccc1NC(=O)CSc1nnc(-c2ccccc2)n1-c1ccccc1,-7%,u,17,23µM*
CCCCn1c(NS(=O)(=O)c2ccccc2)c(S(=O)(=O)c2ccc(C)cc2)c2nc3ccccc3nc21,7%,u,-16,13µM*
CC(=O)/C(N=Nc1ccc(SC(F)F)cc1)=C(\C)O,24%,u,43,8.2µM*
SMILES,uPA surface inh,MCF10A rerep,Giardia kill,SW480 rereplic
CCNc1nc(C#N)nc(Nc2ccccc2)n1,x,x,-2,x
O=C(CSCc1cc(=O)[nH][nH]1)Nc1ccc(F)cc1,7%,2%,-4,2%
O=C(c1ccc(N2CCCC2=O)cc1)N1CCN(c2cccc(C(F)(F)F)c2)CC1,-3%,1%,13,-6%
COc1ccc(NS(=O)(=O)c2cc(Br)cc3c2N(C(C)=O)CC3)cc1,-25%,18µM*,1,6.5µM*
COc1cc(Nc2ccc(S(=O)(=O)N3CCN(C)CC3)cc2[N+](=O)[O-])cc(OC)c1,-2%,2%,-1,3.3µM*
O=C(CN1C(=O)/C(=C\c2ccccc2Br)Oc2ccccc21)NCCCN1CCOCC1,3%,8%,5,-4%
Cc1[nH][nH]c(=O)c1C(c1ccc(-c2cccc(Cl)c2)o1)c1c(C)[nH][nH]c1=O,-1%,18µM*,-1,0%
COc1cc2c(cc1OC)/C(=C/c1ccc(Cl)cc1)C(=O)OC2,-6%,13µM*,6,u
CCn1c2ccccc2c2cc(NC(=O)CNCc3ccccc3OC)ccc21,-14%,7.3µM*,-16,7.3µM*
C#CCOc1ccc(C2C3=C(COC3=O)Nc3cc4c(cc32)OCO4)cc1OC (stereo unspecified),-9%,u,-11,0.52µM*
N/C(=N\c1nc2ccccc2o1)NC(=O)c1ccccc1NC(=O)c1ccccc1,1%,u,-1,4%
CC1CCC(C(C)C)C(O)C1 (stereo unspecified),x,-5%,x,-5%
CC(C)(C)NC(=O)C1CC(=O)N(CCc2ccc(F)cc2)C1 (stereo unspecified),0%,0%,-18,-3%
O=C(Nc1cc(S(=O)(=O)N2CCOCC2)ccc1Cl)c1ccc(=O)[nH]c1,0%,-19%,1,-76%
CC1Cc2ccccc2N1C(=O)COC(=O)c1ccc([N+](=O)[O-])o1 (stereo unspecified),-2%,18%,5,0%
N#Cc1cccc(S(=O)(=O)N2CCN(S(=O)(=O)c3ccc4c(c3)OCCO4)CC2)c1,x,x,6,x
Cc1ccc(NC(=O)CN(C)C(=O)c2ccc(C(F)(F)F)cc2)cc1,6%,1%,0,-1%
COc1ccc(NC(=O)CCSc2ccc3ccccc3n2)cc1,5%,10µM*,-21,-3%
CCOC(=O)c1cc2c(=O)n3ccccc3nc2n(Cc2ccc(Cl)cc2)c1=N,2%,1.6µM*,8,2.1µM*
O=C(NCc1ccco1)C1CCN(C(=O)c2ccc([N+](=O)[O-])cc2)CC1,1%,0%,-12,-3%
COc1ccccc1CNC(=O)/C(C#N)=C/c1ccc(OC)c(OC)c1OC,-14%,18µM*,-18,-11%
O=C(CSC(=S)N1CCCC1)c1cc(Br)cc(Br)c1O,-2%,19%,-20,5.2µM*
COc1cccc(/C=N/NC(=O)C(=O)N/N=C/c2cccc(OC)c2OC)c1OC,4%,7%,2,16µM*
CCN(CC(=O)Nc1ccc(NC(C)=O)cc1)C(=O)c1cc([N+](=O)[O-])ccc1Sc1ccc(Cl)cc1,-10%,3%,5,-7%
Cc1ccc(NC(=O)Nc2nnc(CSCCOc3ccc(Cl)cc3)s2)cc1,5%,8%,2,-3%
Cc1cccc(NC(=O)CN2C(=O)N/C(=C/c3ccc(-c4cccc(C(=O)O)c4C)o3)C2=O)c1,-2%,5%,36,-5%
